# Laboratory results: PubChem BioAssay (NCATS)
# Values joined by “and” are separate entries in the source; they are usually repeats but may differ in a detail not shown here. Equal entries are not always repeated. Results filed as inconclusive are left out. A call without a number means that no potency is given here. Active and inactive are the calls of the source. Unless noted, the call rests on the fitted dose curve; in most records, active means well fitted curve in the direction sought with a large enough effect; inconclusive means small, poorly fitted or top-dose-only effect, or another doubt; inactive means no such curve, though single readings can be large; an effect the other way counts as inactive or inconclusive.
# Legend:
# [1] = molecular target: Calcium and integrin-binding protein 1 (Homo sapiens) (UniProt Q99828); test: Primary qHTS for Identification of Calcium Integrin Binding Protein 1 (CIB1) Competitor (AID 1508620); details: CIB1-GST / FITC-alphaIIb peptide fluorescence polarization; series mostly up to 57.7 µM;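 further: GST tagged CIB1 binding a fluorescein labelled alphaIIb integrin peptide tracer; top concentration of the series differs between compounds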
# Summary of the method: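 CIB1-GST (1 uM final) and compound incubated 15 min at room temperature before adding FITC-alphaIIb peptide tracer (100 nM final). Competition for binding read by fluorescence polarization (ex 480, em 540) after another 15 min at room temperature.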
# [2] = Primary qHTS for small molecule stabilizers of the endoplasmic reticulum resident proteome: Secreted ER Calcium Modulated Protein (SERCaMP) assay (AID 1508630); details: SH-SY5Y GLuc-SERCaMP (Gaussia luciferase released on ER calcium loss) secretion, thapsigargin, luminescence; series mostly up to 38.4 µM
# Summary of the method: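 GLuc-SERCaMP-expressing SH-SY5Y cells, pretreated 16 h with compound, are challenged with thapsigargin to empty ER calcium stores; after 4 h, coelenterazine is added directly to the medium and luminescence is imaged.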
# [3] = molecular target: Cytochrome P450 2D6 (Homo sapiens) (UniProt P10635); test: Cytochrome P450 family 2 subfamily D member 6 (CYP2D6) small molecule antagonists: luciferase biochemical (cell-free) qHTS assay (AID 1645840; active means well fitted curve in the direction sought with a large enough effect in the repeat runs; an effect the other way counts as inactive or inconclusive; further: nearly all actives have a fitted effect of over 55% in size; further: potency means the concentration at half of the fitted maximal effect); details: P450-Glo CYP2D6 enzyme, luciferin luminescence, 1 h; series mostly up to 57.4 µM
# Summary of the method: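 P450-Glo luminescent screen: recombinant CYP2D6 enzyme–proluciferin substrate mix preincubated with compound 10 min at room temperature, then NADPH regeneration added for 1 h at room temperature. Detection reagent added for 20 min; luciferin light read as relative luminescence units.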
# [4] = molecular target: Cytochrome P450 2C9 (Homo sapiens) (UniProt P11712); test: Cytochrome P450 family 2 subfamily C member 9 (CYP2C9) small molecule antagonists: luciferase biochemical (cell-free) qHTS assay (AID 1645842; active means well fitted curve in the direction sought with a large enough effect in the repeat runs; an effect the other way counts as inactive or inconclusive; further: nearly all actives have a fitted effect of over 55% in size; further: potency means the concentration at half of the fitted maximal effect); details: P450-Glo CYP2C9 enzyme assay, luciferin luminescence; series mostly up to 57.4 µM
# Summary of the method: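 Luminescence, after 20 min with luciferin detection reagent, reflected CYP2C9 turnover during a 1 h NADPH-driven reaction at 37C. Enzyme-substrate mix contained 0.4% bovine serum albumin and was preincubated with compound 10 min at room temperature.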
# [5] = Primary qHTS for inhibitors of nuclear receptor binding SET domain protein 2 (NSD2) in an isogenic RCH-ACV NSD2 p.E1099K mutant (9B) (AID 1645876); details: RCH-ACV NSD2 E1099K (9B) viability, CellTiter-Glo, 72 h; series mostly up to 44.9 µM; further: nearly all actives have a fitted effect of over 70% in size; further: potency means the concentration at half of the fitted maximal effect
# [6] = Primary qHTS for inhibitors of nuclear receptor binding SET domain protein 2 (NSD2) in an RCH-ACV wild type WT cells (2C) (AID 1645877); details: RCH-ACV (leukaemia line) NSD2 WT (2C) viability, CellTiter-Glo, 72 h; series mostly up to 44.9 µM; further: nearly all actives have a fitted effect of over 70% in size; further: potency means the concentration at half of the fitted maximal effect
# [7] = molecular target: Catechol O-methyltransferase (Homo sapiens) (UniProt P21964); test: Confirmatory Screen for Target Class Profiling of Small Molecule Inhibitors of Methyltransferases (AID 1745852); details: MTase-Glo luminescence, SAH detection, recombinant enzyme; measured here: COMT max response; stronger effect = lower value
# Sequence of Catechol O-methyltransferase (Homo sapiens) (P21964 whole entry, looked up): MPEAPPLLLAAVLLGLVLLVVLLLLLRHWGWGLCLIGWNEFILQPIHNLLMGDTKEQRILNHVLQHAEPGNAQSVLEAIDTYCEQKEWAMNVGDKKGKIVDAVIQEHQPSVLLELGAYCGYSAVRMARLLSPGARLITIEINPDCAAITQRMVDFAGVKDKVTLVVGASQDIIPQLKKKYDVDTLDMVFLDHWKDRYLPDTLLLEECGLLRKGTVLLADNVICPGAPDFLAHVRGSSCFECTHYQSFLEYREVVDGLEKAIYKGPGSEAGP
# Sequence of Cytochrome P450 2C9 (Homo sapiens) (P11712 whole entry, looked up): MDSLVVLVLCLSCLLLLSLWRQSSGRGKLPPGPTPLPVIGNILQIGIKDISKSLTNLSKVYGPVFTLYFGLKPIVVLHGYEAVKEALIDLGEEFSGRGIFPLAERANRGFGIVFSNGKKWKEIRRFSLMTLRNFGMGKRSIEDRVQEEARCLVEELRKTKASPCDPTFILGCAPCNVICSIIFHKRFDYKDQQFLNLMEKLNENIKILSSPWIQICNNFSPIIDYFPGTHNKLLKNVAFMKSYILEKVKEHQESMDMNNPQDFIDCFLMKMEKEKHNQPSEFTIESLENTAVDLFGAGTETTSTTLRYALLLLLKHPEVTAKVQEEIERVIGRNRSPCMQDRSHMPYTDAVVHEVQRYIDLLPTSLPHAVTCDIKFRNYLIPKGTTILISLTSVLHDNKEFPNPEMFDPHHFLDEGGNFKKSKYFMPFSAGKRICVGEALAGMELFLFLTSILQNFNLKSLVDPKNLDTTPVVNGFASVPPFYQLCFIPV
# Sequence of Calcium and integrin-binding protein 1 (Homo sapiens) (Q99828 whole entry, looked up): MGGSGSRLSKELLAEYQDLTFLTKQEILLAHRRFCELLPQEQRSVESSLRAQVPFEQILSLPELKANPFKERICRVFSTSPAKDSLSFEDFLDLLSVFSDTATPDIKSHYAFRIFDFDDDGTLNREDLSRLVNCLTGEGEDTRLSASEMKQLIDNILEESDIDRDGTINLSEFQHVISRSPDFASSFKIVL
# Sequence of Cytochrome P450 2D6 (Homo sapiens) (P10635 whole entry, looked up): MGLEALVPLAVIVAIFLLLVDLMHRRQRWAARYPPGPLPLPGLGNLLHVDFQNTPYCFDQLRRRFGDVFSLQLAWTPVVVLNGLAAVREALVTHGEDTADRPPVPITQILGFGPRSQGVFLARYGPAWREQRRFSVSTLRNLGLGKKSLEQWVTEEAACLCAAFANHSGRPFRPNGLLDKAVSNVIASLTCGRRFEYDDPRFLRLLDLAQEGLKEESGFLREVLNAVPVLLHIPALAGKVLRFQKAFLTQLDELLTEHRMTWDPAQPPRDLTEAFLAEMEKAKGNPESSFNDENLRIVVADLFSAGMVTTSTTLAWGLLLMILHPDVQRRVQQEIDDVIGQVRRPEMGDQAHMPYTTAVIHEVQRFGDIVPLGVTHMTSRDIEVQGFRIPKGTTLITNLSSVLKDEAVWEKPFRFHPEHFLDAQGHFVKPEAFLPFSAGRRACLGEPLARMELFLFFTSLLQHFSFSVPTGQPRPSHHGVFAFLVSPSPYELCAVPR
SMILES,outcome [1],Potency [2],Potency [3],Potency [4],Potency [5],Potency [6],activity [7],"activity change, negative = inhibition [1]","activity change, negative = inhibition [2]"
CC(C)c1cnn2c(NCc3ccccc3)cc(N[C@@H](CO)[C@H](O)CO)nc12,inactive,inactive,inactive,3.79 µM (active),515 nM (active) and 186 nM (active),515 nM (active) and 166 nM (active),–,–,–
CC(C)c1cc(C(=O)N2Cc3ccc(CN4CCN(C)CC4)cc3C2)c(O)cc1O,inactive,inactive,inactive,12 µM (active),115 nM (active) and 148 nM (active),129 nM (active) and 166 nM (active),–,–,–
CN(C)CC(C)(C)CNc1nn2c(-c3ccccc3)nnc2cc1C1CCC1,inactive,inactive,2.13 µM (active),8.49 µM (active),inactive,inactive,–,–,–
Cn1cc(-c2ccncc2)c(-c2ccc(OCc3ccc4ccccc4n3)cc2)n1,inactive,inactive,7.56 µM (active),0.601 µM (active),12.9 µM (active),14.5 µM (active),–,–,–
Clc1cccc(-c2nnnn2Cc2cccnc2)c1Cl,inactive,inactive,inactive,–,inactive,inactive,–,–,–
C=CCn1c(=O)c2cnc(Nc3ccc(N4CCN(C)CC4)cc3)nc2n1-c1cccc(C(C)(C)O)n1,inactive,inactive,inactive,–,290 nM (active) and 372 nM (active),230 nM (active) and 468 nM (active),-20.7%,–,–
C=C1C(=CC=C2CCC[C@]3(C)[C@@H]([C@H](C)C=C[C@H](C)C(C)C)CC[C@@H]23)C[C@@H](O)C[C@@H]1O,inactive,inactive,–,9.52 µM (active),inactive,inactive,–,–,–
Cc1cnc(Nc2ccc(F)cc2Cl)nc1-c1c[nH]c(C(=O)N[C@H](CO)c2cccc(Cl)c2)c1,inactive,inactive,8.49 µM (active),3.38 µM (active),2.9 µM (active) and 18.6 µM (active),3.65 µM (active) and 14.8 µM (active),–,–,–
Cc1cc(Nc2ncnc3ccc(-c4ccc(CNCCS(C)(=O)=O)o4)cc23)ccc1Oc1ccn2ncnc2c1,inactive,inactive,–,12 µM (active),16.3 µM (active) and 16.6 µM (active),10.3 µM (active) and 14.8 µM (active),–,–,–
O=C(Cc1ccc(-c2ccc(OCCN3CCOCC3)cc2)cn1)NCc1ccccc1,inactive,inactive,inactive,–,459 nM (active) and 105 nM (active),258 nM (active) and 105 nM (active),–,–,–
NC1(Cc2ccc(Cl)cc2)CCN(c2ncnc3[nH]ccc23)CC1,inactive,inactive,–,inactive,9.34 µM (active),8.33 µM (active),-4.59%,–,–
CC1(O)CC(c2nc(-c3ccc4ccc(-c5ccccc5)nc4c3)c3c(N)nccn23)C1 (stereo not drawn),inactive,inactive,–,2.13 µM (active) and 952 nM (active),12.9 µM (active),18.3 µM (active),–,–,–
Nc1ncnc2c1c(-c1cccc(OCc3ccccc3)c1)cn2C1CC(CN2CCCC2)C1 (stereo not drawn),inactive,inactive,12 µM (active),16.9 µM (active),11.8 µM (active),10.5 µM (active),-58.1%,–,–
Cn1c2cc(S(C)=O)sc2c2cnn(Cc3cccc(N)c3)c(=O)c21 (stereo not drawn),inactive,inactive,–,19 µM (active),–,–,–,–,–
O=C(Nc1cn[nH]c1-c1nc2ccc(CN3CCOCC3)cc2[nH]1)NC1CC1,inactive,inactive,inactive,inactive,325 nM (active) and 366 nM (active) and 166 nM (active),64.9 nM (active) and 58 nM (active) and 59 nM (active),–,–,–
C=CC(=O)Nc1cc2c(Nc3ccc(F)c(Cl)c3)ncnc2cc1OCCCN1CCOCC1,inactive,inactive,–,inactive,1.68 µM (active) and 2.95 µM (active),1.5 µM (active) and 2.95 µM (active),–,–,–
O=C(O)C1(Cc2cccc(Nc3nccs3)n2)CCC(Oc2cccc(Cl)c2F)CC1 (stereo not drawn),inactive,inactive,inactive,7.56 µM (active),1.45 µM (active),2.58 µM (active) and 3.72 µM (active),-35%,–,–
CC(C)(O)c1cc2nc(-c3cnc(N)nc3)nc(N3CCOCC3)c2s1,inactive,inactive,inactive,–,0.372 µM (active),0.372 µM (active),–,–,–
CC1COC2(CCN(c3nc(=O)c4cc(C(F)(F)F)cc([N+](=O)[O-])c4s3)CC2)O1 (stereo not drawn),inactive,inactive,–,inactive,inactive,inactive,–,–,–

SMILES,outcome [1],Potency [2],Potency [3],Potency [4],Potency [5],Potency [6],activity [7],"activity change, negative = inhibition [1]","activity change, negative = inhibition [2]"
CCS(=O)(=O)c1cccc(-c2cc(C(=O)NC3CCN(C)CC3)c(C)c3[nH]c4ncc(C)cc4c23)c1,inactive,inactive,inactive,4.77 µM (active),113 nM (active) and 166 nM (active),35.8 nM (active) and 41.7 nM (active),-16.8% and -13.7%,–,–
CN1CCC(CNc2ccc3ncc(-c4cccc(OC(F)(F)F)c4)n3n2)CC1,inactive,inactive,2.39 µM (active),–,2.58 µM (active) and 4.68 µM (active),2.05 µM (active) and 3.32 µM (active),-52.2%,–,–
O=C(c1ccc(Nc2nccc(-c3cc4ccccc4s3)n2)cc1)N1CCC(N2CCCC2)CC1,inactive,inactive,–,inactive,1.45 µM (active) and 1.66 µM (active),1.63 µM (active) and 1.66 µM (active),-18.2%,–,–
Cc1cc(Nc2nc(N[C@@H](C)c3ccc(F)cc3)c(C#N)cc2F)n[nH]1,inactive,inactive,26.8 µM (active),1.9 µM (active),578 nM (active) and 934 nM (active),578 nM (active) and 742 nM (active),-4.92%,–,–
Cc1ccc(CN2CCNCC2)cc1NC(=O)CNc1ccc(F)c(F)c1,inactive,inactive,–,inactive,inactive,inactive,–,–,–
CC1(C)CC(=O)c2c(C(F)(F)F)nn(-c3ccc(C(N)=O)c(NC4CCC(OC(=O)CN)CC4)c3)c2C1 (stereo not drawn),inactive,inactive,15.1 µM (active),2.68 µM (active),103 nM (active) and 74.2 nM (active),81.7 nM (active) and 118 nM (active),-2.7%,–,–
COc1cccc(Nc2c(C(N)=O)cnc3c(C)cc(S(=O)(=O)c4cccc(C(=O)N(C)C)c4)cc23)c1,inactive,inactive,–,0.849 µM (active),–,–,–,–,–
Nc1ccccc1NC(=O)c1ccc(CNc2nccc(-c3cccnc3)n2)cc1,inactive,inactive,4.77 µM (active),5.35 µM (active),258 nM (active) and 590 nM (active),205 nM (active) and 590 nM (active),-14%,–,–
COc1cc2c(Oc3ccc(NC(=O)C4(C(=O)Nc5ccc(F)cc5)CC4)cc3F)ccnc2cc1OCCCN1CCOCC1,inactive,inactive,–,3.01 µM (active),515 nM (active) and 1.32 µM (active),365 nM (active) and 833 nM (active),–,–,–
Cc1c(Cn2c(C)nc3c(C(=O)O)cc(N4CCOCC4)cc32)cccc1C(F)(F)F,inactive,inactive,–,inactive,–,–,–,–,–
COC(=O)c1ccc2c(C(=Nc3ccc(N(C)C(=O)CN4CCN(C)CC4)cc3)c3ccccc3)c(O)[nH]c2c1,inactive,inactive,inactive,inactive,1.83 µM (active) and 2.63 µM (active),2.3 µM (active) and 3.32 µM (active),–,–,–
COc1cc(C(=O)N2CCC(N3CCN(C)CC3)CC2)ccc1Nc1ncc2c(n1)N(C)c1ccccc1C(=O)N2C,inactive,inactive,inactive,–,1.15 µM (active) and 1.48 µM (active),1.45 µM (active) and 1.86 µM (active),–,–,–
CNc1nccc(-c2cccnc2Oc2cc(C(=O)Nc3cccc(C(F)(F)F)c3)ccc2C)n1,inactive,inactive,–,3.01 µM (active),2.58 µM (active) and 3.72 µM (active),4.09 µM (active),–,–,–
C=CC(=O)Nc1cccc(Oc2nc(Nc3ccc(N4CCN(C)CC4)cc3)ncc2Cl)c1,inactive,inactive,19 µM (active),2.39 µM (active),728 nM (active) and 2.09 µM (active),649 nM (active) and 1.32 µM (active),-18%,–,–
COc1ccc(CC2c3cc(OC)c(OC)cc3CC[N+]2(C)CCC(=O)OCCCCCOC(=O)CC[N+]2(C)CCc3cc(OC)c(OC)cc3C2Cc2ccc(OC)c(OC)c2)cc1OC (stereo not drawn),–,–,–,inactive,23.5 µM (active),23.5 µM (active),–,-3.2% [at 6.45 µM] (inactive),101% [at 7.35 µM] (inactive)
COc1ccc2c(OCc3nnc4ccc(-c5ccccc5)nn34)ccnc2c1,inactive,inactive,inactive,0.756 µM (active),inactive,inactive,–,–,–
CCn1cc(-c2ccnc3[nH]c(-c4cccc(CN(C)C)c4)cc23)c(-c2ccc(NC(=O)N(C)C)cc2)n1,inactive,inactive,19 µM (active),21.3 µM (active),112 nM (active) and 1.86 µM (active),36.6 nM (active) and 37.2 nM (active),-5.39% and -8.37%,–,–
CC(C)Nc1cc(C(F)(F)F)cc2nc(NC(=O)c3cccnc3)nn12,inactive,inactive,inactive,–,inactive,inactive,–,–,–
Cc1ccc(C(=O)Nc2ccc(CN3CCN(C)CC3)c(C(F)(F)F)c2)cc1C#Cc1cnc2cccnn12,inactive,inactive,16.9 µM (active),12 µM (active),29 nM (active) and 186 nM (active),91.6 nM (active) and 209 nM (active),–,–,–
